This is part of a sample that, as a whole, favours compounds with a hit. Of some 83,000 tested, about 20% had one in any assay.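 Compound tested at a single concentration for 48 hours in 96-well plates; a percent growth value below 10 was scored as active.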 Calls of active or inactive are those of the source.

The test system of the first assay is HT29 colon. Briefly: NCI-60 one-dose screen, 48 h (100 = growth as untreated, 0 = no growth, -100 = all killed). As to conditions: 10 µM unless noted.
With `Cc1ccc(/C=N/Nc2nc(Nc3ccccc3)nc(Nc3ccc(S(N)(=O)=O)cc3)n2)cc1`, the growth is 54.8% (inactive).
The same measure, in the same setting: in the case of `Cc1ccc(S(=O)(=O)NCCCNc2nc(Nc3ccc(N4CCN(C)CC4)cc3)nc3ccsc23)cc1` it was -61.8% (active); in that of `CC(C)=CCC[C@](C)(O)[C@H]1CC[C@]2(C)[C@@H]1CC[C@@H]1[C@@]3(C)CC[C@H](N)C(C)(C)[C@@H]3CC[C@]12C`, 59.6% (inactive).
The same measure, in the same setting: in the case of `NNc1nnc2nc(Nc3ccccc3)nc(Nc3ccc(S(N)(=O)=O)cc3)n12` it was 108% (inactive).

For another assay, the system named is SNB-75 CNS. Described as above. As to conditions: 10 µM unless noted.
Turning to `COCCOc1ccc2ncc(C#Cc3cncc(C(=O)Nc4ccc(CN5CCN(C)CC5)c(C(F)(F)F)c4)c3)n2n1`, the growth is 4.29% (active).
Turning to `CCOC(=O)c1c(N)c(C#N)cn1Cc1ccc(Cl)cc1Cl`, the growth was 47.3% (inactive).
The same measure, in the same setting: as for `Cc1ccc(Nc2nc(SC(C)C)nc(-c3ccccc3)c2C#N)cc1`, the figure is 91.1% (inactive); as for `O=C(CSc1nc2ccccc2c(=O)n1-c1ccc(Cl)c(Cl)c1)Nc1ccc(S(=O)(=O)Nc2ccc(Cl)nn2)cc1`, 68.8% (inactive).
As for `N#Cc1cnc2ccc(-c3cnc4n[nH]nc4c3)cc2c1N1CCc2cc(F)c(Cl)cc21`, the growth was -0.117% (active).
The same measure, in the same setting: as for `CNC(=O)Nc1ccc(Nc2cc(-c3ccc(-n4cccn4)cc3)[nH]n2)c(C)c1`, the figure is 123% (inactive); as for `CN1CCN(Cc2ccc(NC(=O)c3cncc(C#Cc4cnc5ccc(N)nn45)c3)cc2C(F)(F)F)CC1`, 57.7% (inactive); as for `Cc1cc(=O)oc2cc(OCCCOc3ccc(/C=C/C(=O)Nc4ccc(Br)cc4)cc3)ccc12`, 115% (inactive).

These data come from PubChem BioAssay (NCI).
